Compound in this experiment: Nc1ncnc2c1ncn2[C@@H]1O[C@H](COP(=O)(O)OP(=O)(O)OP(=O)(O)O)[C@@H](O)[C@H]1O [adenosine 5'-triphosphate]
The experiment is described as follows: log2 fold change of tryptic peptide abundance, ligand vs vehicle (limited proteolysis) (log2 ratio); higher = more trypsin-susceptible (destabilized). Conditions: ligand concentration: 5 mM; sample: E. coli desalted lysate; replicate design: treated before aliquoting. How it is done: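 HT-PELSA: desalted E. coli K-12 BW25113 lysate (with 12 mM MgCl2) incubated with 5 mM ATP (pH 7) or water for 30 min at 25 C, then a 4 min trypsin pulse at 22 C. Peptides were quantified by DIA-MS (4 replicates). Value is the peptide log2 fold change (treated/control); negative = stabilized. Scale: negative = ligand-stabilized region.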
UniProt P23841, sequence (P23841 whole entry): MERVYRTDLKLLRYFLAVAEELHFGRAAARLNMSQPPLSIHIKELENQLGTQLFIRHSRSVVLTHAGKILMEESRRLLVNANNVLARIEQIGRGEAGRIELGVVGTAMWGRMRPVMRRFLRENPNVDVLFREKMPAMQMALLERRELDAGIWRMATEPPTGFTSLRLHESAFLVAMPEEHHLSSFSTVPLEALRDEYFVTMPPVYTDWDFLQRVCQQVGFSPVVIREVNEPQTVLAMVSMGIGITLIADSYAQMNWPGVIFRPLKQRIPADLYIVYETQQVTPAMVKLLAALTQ
UniProt P06959, sequence (P06959 whole entry): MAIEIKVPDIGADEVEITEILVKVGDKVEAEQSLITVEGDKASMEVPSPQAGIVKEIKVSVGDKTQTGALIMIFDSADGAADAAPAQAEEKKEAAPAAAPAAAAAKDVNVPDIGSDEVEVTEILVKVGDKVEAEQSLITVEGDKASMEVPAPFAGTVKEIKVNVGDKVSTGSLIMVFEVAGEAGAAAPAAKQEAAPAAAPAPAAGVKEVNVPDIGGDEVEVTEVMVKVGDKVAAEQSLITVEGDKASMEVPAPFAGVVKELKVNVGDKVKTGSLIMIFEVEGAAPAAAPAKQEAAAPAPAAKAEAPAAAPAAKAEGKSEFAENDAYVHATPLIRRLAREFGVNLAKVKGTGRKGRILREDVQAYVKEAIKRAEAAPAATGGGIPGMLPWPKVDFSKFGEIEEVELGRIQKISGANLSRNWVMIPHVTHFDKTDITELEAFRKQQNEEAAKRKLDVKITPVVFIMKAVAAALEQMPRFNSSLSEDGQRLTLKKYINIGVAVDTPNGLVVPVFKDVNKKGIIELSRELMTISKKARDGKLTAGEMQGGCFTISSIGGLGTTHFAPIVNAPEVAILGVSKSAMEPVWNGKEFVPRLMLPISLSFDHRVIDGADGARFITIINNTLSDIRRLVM
UniProt P00550, sequence (P00550 whole entry): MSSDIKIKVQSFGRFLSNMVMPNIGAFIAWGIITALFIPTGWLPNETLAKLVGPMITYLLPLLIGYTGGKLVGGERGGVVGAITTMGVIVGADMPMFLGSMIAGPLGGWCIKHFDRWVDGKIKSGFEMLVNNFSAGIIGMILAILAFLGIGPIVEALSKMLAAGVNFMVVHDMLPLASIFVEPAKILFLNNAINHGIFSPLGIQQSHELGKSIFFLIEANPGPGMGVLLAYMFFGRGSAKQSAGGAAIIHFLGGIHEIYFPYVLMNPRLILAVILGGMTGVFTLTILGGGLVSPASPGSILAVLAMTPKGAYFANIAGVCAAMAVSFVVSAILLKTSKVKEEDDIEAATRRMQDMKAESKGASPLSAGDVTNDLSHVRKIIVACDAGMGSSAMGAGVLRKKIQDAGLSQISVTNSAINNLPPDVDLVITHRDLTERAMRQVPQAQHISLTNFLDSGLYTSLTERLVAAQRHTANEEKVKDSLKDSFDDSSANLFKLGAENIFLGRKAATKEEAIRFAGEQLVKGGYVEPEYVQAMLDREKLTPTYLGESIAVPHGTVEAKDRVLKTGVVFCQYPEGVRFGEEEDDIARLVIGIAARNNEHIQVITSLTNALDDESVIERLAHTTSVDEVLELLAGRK
UniProt P27830, sequence (P27830 whole entry): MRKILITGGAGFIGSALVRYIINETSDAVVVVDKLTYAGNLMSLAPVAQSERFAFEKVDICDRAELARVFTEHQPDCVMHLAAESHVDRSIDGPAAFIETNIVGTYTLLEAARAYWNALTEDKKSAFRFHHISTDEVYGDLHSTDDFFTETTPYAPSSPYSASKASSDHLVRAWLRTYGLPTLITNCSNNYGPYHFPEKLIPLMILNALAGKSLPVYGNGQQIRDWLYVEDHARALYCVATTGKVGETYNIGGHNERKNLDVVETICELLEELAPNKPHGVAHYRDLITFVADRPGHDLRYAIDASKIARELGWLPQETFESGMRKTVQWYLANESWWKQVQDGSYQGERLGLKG
UniProt P45527, sequence (P45527 whole entry): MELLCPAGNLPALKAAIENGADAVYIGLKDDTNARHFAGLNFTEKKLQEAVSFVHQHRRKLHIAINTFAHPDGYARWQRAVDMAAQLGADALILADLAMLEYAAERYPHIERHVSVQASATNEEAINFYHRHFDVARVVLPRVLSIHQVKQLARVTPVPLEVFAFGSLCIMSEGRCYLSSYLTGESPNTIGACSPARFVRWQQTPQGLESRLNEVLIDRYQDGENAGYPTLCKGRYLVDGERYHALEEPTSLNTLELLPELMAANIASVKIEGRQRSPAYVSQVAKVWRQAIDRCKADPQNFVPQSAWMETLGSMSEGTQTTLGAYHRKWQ
UniProt P77302, sequence (P77302 whole entry): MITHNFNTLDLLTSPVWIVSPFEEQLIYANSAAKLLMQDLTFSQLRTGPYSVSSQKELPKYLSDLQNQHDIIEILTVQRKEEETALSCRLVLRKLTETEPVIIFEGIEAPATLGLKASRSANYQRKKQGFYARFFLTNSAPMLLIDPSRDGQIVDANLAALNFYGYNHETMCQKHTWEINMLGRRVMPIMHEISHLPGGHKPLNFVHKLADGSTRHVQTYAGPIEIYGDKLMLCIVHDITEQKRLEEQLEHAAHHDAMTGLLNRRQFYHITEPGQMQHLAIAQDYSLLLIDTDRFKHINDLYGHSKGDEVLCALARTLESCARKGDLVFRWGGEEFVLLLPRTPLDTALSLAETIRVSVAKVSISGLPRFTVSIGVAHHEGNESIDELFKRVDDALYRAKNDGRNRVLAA
UniProt P0ACU0, sequence (P0ACU0 whole entry): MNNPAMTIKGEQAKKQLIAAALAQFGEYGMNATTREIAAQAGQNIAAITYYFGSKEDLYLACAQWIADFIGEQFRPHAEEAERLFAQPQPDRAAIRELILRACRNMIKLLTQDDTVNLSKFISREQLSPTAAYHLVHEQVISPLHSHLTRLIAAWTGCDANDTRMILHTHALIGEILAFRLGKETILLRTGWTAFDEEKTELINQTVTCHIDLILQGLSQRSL
UniProt P76545, sequence (P76545 whole entry): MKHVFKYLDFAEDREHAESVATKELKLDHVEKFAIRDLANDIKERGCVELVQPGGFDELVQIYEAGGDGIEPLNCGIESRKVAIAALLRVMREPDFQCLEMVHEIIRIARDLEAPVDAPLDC
UniProt P76502, sequence (P76502 whole entry): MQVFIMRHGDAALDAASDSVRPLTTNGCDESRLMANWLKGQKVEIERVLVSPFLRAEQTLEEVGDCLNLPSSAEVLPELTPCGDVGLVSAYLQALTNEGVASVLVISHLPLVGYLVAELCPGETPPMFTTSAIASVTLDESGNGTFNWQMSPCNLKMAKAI
UniProt P0AF96, sequence (P0AF96 whole entry): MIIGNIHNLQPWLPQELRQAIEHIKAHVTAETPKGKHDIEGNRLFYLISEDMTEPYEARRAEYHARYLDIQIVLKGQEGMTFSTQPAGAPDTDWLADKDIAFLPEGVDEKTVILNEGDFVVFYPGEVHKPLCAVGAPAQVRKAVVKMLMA
UniProt P77721, sequence (P77721 whole entry): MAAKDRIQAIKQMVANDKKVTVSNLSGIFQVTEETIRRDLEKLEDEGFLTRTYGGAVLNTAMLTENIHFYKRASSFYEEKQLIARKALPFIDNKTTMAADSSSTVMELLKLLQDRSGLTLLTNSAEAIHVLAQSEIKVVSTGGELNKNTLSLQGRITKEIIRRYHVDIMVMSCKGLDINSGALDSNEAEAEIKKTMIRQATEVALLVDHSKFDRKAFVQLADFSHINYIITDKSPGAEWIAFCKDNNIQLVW
UniProt P33594, sequence (P33594 whole entry): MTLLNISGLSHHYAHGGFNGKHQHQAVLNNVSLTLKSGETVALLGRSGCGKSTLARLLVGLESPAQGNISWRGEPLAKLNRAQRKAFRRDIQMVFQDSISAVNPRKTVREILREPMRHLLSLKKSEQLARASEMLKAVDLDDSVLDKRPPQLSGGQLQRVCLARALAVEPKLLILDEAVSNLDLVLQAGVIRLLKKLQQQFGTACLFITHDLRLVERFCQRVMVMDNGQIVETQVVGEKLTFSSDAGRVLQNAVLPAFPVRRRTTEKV
UniProt P21345, sequence (P21345 whole entry): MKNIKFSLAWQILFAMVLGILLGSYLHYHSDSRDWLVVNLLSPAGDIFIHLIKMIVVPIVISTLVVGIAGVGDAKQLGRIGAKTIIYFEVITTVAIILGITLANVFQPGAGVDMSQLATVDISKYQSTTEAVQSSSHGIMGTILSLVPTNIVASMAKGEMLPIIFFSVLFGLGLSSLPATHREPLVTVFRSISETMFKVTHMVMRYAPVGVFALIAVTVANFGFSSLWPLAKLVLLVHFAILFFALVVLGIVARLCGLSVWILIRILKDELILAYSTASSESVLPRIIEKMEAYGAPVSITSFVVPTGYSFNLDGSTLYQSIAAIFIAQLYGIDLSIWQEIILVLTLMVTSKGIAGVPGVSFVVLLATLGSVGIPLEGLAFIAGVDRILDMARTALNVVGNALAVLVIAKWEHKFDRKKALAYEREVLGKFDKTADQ
UniProt P37005, sequence (P37005 whole entry): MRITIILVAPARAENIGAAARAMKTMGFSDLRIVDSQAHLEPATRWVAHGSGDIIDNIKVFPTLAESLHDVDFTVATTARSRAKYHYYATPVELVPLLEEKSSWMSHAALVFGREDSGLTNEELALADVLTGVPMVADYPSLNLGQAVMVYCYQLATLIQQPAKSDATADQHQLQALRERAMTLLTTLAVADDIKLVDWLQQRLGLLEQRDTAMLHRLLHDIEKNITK
UniProt P27238, sequence (P27238 whole entry): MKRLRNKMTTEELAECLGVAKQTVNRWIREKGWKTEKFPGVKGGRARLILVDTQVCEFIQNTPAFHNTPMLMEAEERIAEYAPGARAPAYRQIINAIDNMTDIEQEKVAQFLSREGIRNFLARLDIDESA
UniProt P39187, sequence (P39187 whole entry): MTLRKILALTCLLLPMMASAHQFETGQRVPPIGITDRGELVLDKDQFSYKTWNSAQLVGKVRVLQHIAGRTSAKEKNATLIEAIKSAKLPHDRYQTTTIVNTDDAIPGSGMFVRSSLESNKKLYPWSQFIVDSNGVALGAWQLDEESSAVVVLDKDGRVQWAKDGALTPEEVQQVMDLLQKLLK
For the target “UniProt P31129 (peptide sequence: SNMDVLTGLPGRR, peptide start residue: 129)”, the log2 fold change is -1.39.
Turning to “UniProt P00760 (peptide sequence: LKSAASLNSR, peptide start residue: 113)”, the log2 fold change stood at 0.367.
The value for “UniProt P33602 (peptide sequence: IAPYYHLFGSDELSQR, peptide start residue: 812)” was 0.28; that for “UniProt P37908 (peptide sequence: RNQDMLLSVLDLEK, peptide start residue: 188)” was -2.2.
The result for “UniProt P00582 (peptide sequence: QLNIPRK, peptide start residue: 776)” reads -3.24; that for “UniProt P39099 (peptide sequence: SRIATTEPGTK, peptide start residue: 330)”, 0.877.
The result for “UniProt P21345 (peptide sequence: EVLGKFDKTADQ, peptide start residue: 426)” reads -1.41; that for “UniProt P06959 (peptide sequence: VDFSKFGEIEEVELGR, peptide start residue: 392)”, 0.812.
On to “UniProt P36938 (peptide sequence: FMHLDKDGAIR, peptide start residue: 268)”, for which the log2 fold change was -0.898.
On to “UniProt P33594 (peptide sequence: VLQNAVLPAFPVRR, peptide start residue: 249)”, for which the log2 fold change worked out at 0.401.
The value for “UniProt P32143 (peptide sequence: AGIPDCDQTR, peptide start residue: 282)” was -2.48; that for “UniProt P77721 (peptide sequence: VVSTGGELNK, peptide start residue: 138)” was -0.442; that for “UniProt P00550 (peptide sequence: GASPLSAGDVTNDLSHVRK, peptide start residue: 361)” was 0.413.
As to “UniProt P45527 (peptide sequence: KLQEAVSFVHQHRR, peptide start residue: 46)”, the log2 fold change was 0.779.
For “UniProt P27830 (peptide sequence: ASSDHLVR, peptide start residue: 172)”, the log2 fold change was -0.668.
The result for “UniProt P39830 (peptide sequence: GANQVVMGER, peptide start residue: 528)” reads 1.21; that for “UniProt P77364 (peptide sequence: IDSQTAGGKAPLGVASVAK, peptide start residue: 295)”, -0.814; that for “UniProt P27238 (peptide sequence: NKMTTEELAECLGVAK, peptide start residue: 6)”, 0.577.
Turning to “UniProt P0ACU0 (peptide sequence: LLTQDDTVNLSK, peptide start residue: 109)”, the log2 fold change came out at 0.555.
The result for “UniProt P39187 (peptide sequence: VLQHIAGR, peptide start residue: 63)” reads 0.842; that for “UniProt P0ACN7 (peptide sequence: LMDCELIIR, peptide start residue: 326)”, 1.5; that for “UniProt P0AF96 (peptide sequence: AHVTAETPK, peptide start residue: 26)”, -0.321.
The result for “UniProt P23305 (peptide sequence: DLGLAGASLR, peptide start residue: 115)” reads 0.488; that for “UniProt P07001 (peptide sequence: FFTGQITAAGK, peptide start residue: 152)”, -0.651.
The result for “UniProt P76545 (peptide sequence: YLDFAEDREHAESVATK, peptide start residue: 7)” reads -2.38; that for “UniProt P75830 (peptide sequence: TNLDYTR, peptide start residue: 179)”, -0.551.
As for “UniProt P75838 (peptide sequence: GICGLPFTR, peptide start residue: 152)”, the log2 fold change was -2.31.
The value for “UniProt P0AB12 (peptide sequence: VVSVETAQAAR, peptide start residue: 129)” was 0.652; that for “UniProt P07118 (peptide sequence: TGNMMQPQLADKIR, peptide start residue: 582)” was 2.07.
The value for “UniProt P08200 (peptide sequence: AAIEYAIANDRDSVTLVHK, peptide start residue: 212)” was -0.698; that for “UniProt P76014 (peptide sequence: EIGDADHGLNMNR, peptide start residue: 32)” was -2.08; that for “UniProt P21499 (peptide sequence: DGQLVFTR, peptide start residue: 65)” was -0.675.
The result for “UniProt P0A7D4 (peptide sequence: EMKELEDR, peptide start residue: 83)” reads -1.78.
With “UniProt P76502 (peptide sequence: VLVSPFLR, peptide start residue: 48)”, the log2 fold change came to 0.397.
The result for “UniProt Q47147 (peptide sequence: QANRGEVALENTHPFTR, peptide start residue: 80)” reads 0.755; that for “UniProt P0ACW4 (peptide sequence: GGISHCTAGGK, peptide start residue: 30)”, -0.911; that for “UniProt P77302 (peptide sequence: KEEETALSCR, peptide start residue: 80)”, -1.39.
The result for “UniProt P0AEK2 (peptide sequence: ALSDDQRAGILAQVPAGR, peptide start residue: 191)” reads 0.83; that for “UniProt P37005 (peptide sequence: IVDSQAHLEPATR, peptide start residue: 33)”, -0.548; that for “UniProt P23841 (peptide sequence: LNMSQPPLSIHIK, peptide start residue: 31)”, -0.876.
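Also: lysate desalted by size exclusion to strip endogenous ATP, peptide intensities built from DIA-NN precursor signals, and peptides missing any value discarded before comparison.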
